From PubChem BioAssay (EPA / NIEHS) come the findings set out here.

Molecules are shown by their SMILES. The source made the active and inactive calls. The calls were made as follows: active = hit-call score of the fitted dose curve at least 0.9, where 1 is the maximum; inactive = score below 0.9.

The target of experiment [1] is CCAAT/enhancer-binding protein beta (Homo sapiens) (UniProt P17676). In words: ATG_C_EBP_CIS: Attagene CIS-FACTORIAL HepG2 Assay for human CCAAT/Enhancer Binding Protein (C/EBP) beta (AID 2282927). Particulars: HepG2 Attagene cis-factorial transcription factor reporter; actives raise or lower the signal. The method in brief: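 HepG2, transient MRTU transfection, 24 h treatment. RT-PCR plus CE fluorescence; DMSO negative control, bidirectional fit.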

Experiment [2] is described as follows: ATG_DR4_LXR_CIS: Attagene CIS-FACTORIAL HepG2 Assay for human Liver X Receptor (LXR), DR4 submotif (AID 2282929). Particulars: HepG2 Attagene DR4 cis-reporter, mRNA transcription; actives raise or lower the signal. The method in brief:
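DR4 cis-reporter in HepG2, 24 h exposure. Detection: RT-PCR, 6-FAM labelling, CE fragment analysis. Endpoint fitted bidirectionally, DMSO = baseline.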

Experiment [3] has as its target Aryl hydrocarbon receptor (Homo sapiens) (UniProt P35869). Description: ATG_Ahr_CIS: Attagene CIS-FACTORIAL HepG2 Assay for human Aryl Hydrocarbon Receptor (Ahr) (AID 2282930). Particulars: HepG2 AhR cis-factorial reporter transcription; actives raise or lower the signal. In a few lines: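 Endogenous factor activity is tracked through cis-promoter reporter units transfected into HepG2 cells. Transcript levels at 24 h are read by fluorescent RT-PCR and capillary electrophoresis, with activity in either direction scored relative to DMSO.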

A short description of experiment [4]: ATG_AP_1_CIS: Attagene CIS-FACTORIAL HepG2 Assay for human Activator Protein 1 (AP-1) (AID 2282931). Particulars: HepG2 Attagene cis-factorial AP-1 reporter mRNA; actives raise or lower the signal. In a few lines: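 Cis-regulated reporter units transiently expressed in HepG2 report endogenous transcription-factor activity. Signal: reporter mRNA at 24 h, via RT-PCR and fluorescent capillary electrophoresis. Endpoint derived by bidirectional fitting, DMSO as negative control.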

A short description of experiment [5]: ATG_AP_2_CIS: Attagene CIS-FACTORIAL HepG2 Assay for human Activator Protein 2 (AP-2) (AID 2282932). Particulars: HepG2 AP-2 cis-reporter, Attagene transcription factor profiling; actives raise or lower the signal. The method in brief:
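Liver-derived HepG2 line, cis-reporter system measuring endogenous factors; 24 h dosing; reporter mRNA detected by fluorescent RT-PCR and capillary electrophoresis.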

A short description of experiment [6]: ATG_BRE_CIS: Attagene CIS-FACTORIAL HepG2 Assay for human Bone Morphogenetic Protein (BMP) Response Element (BRE) (AID 2282933). The note with it: HepG2 BMP response element reporter, Attagene transcription factor profiling; actives raise or lower the signal. The method in brief: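 HepG2 cells transiently transfected with multiplexed cis-element reporter units were dosed with chemical for 24 h. Reporter mRNA was measured by RT-PCR with fluorescent labelling, HpaI digestion and capillary electrophoresis; bidirectional fitting relative to DMSO.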

Experiment [7] addresses Retinoic acid receptor alpha (Homo sapiens) (UniProt P10276). In words: ATG_DR5_RAR_CIS: Attagene CIS-FACTORIAL HepG2 Assay for human Retinoic Acid Receptor Alpha (RARE), DR5 submotif (AID 2282934). Particulars: HepG2 Attagene cis-factorial RARE DR5 reporter, mRNA; actives raise or lower the signal. The method in brief:
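After 24 h of chemical exposure, transiently transfected HepG2 cells were lysed for total RNA; the DR5-regulated reporter transcript was quantified via RT-PCR and capillary electrophoresis, with activity fitted bidirectionally against DMSO.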

In experiment [8] the target is Transcription factor E2F1 (Homo sapiens) (UniProt Q01094). In words: ATG_E2F_CIS: Attagene CIS-FACTORIAL HepG2 Assay for human E2F Transcription Factor 1 (AID 2282935). The note with it: HepG2 Attagene cis-reporter, E2F reporter RNA transcripts; actives raise or lower the signal. In a few lines: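 Liver-derived HepG2 cells expressing transfected promoter-driven reporter units received test chemical for 24 hours. Signal gains or losses were fitted bidirectionally against DMSO.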

A short description of experiment [9]: ATG_E_Box_CIS: Attagene CIS-FACTORIAL HepG2 Assay for human Enhancer Box (E-box) (AID 2282936). Particulars: HepG2 E-box cis-reporter transcription, actives raise or lower the signal. The method in brief: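 In this cell-based setup, HepG2 cells bearing transfected promoter-driven reporter units were exposed to chemicals for 24 h; reporter transcripts were amplified, 6-FAM-labelled, cut with HpaI and sized by capillary electrophoresis.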

Experiment [10] in a line: ATG_M_61_CIS: Attagene CIS-FACTORIAL HepG2 Assay for M61 Transcription Factor (Internal Marker) (AID 2282937). Particulars: HepG2 Attagene CIS-FACTORIAL M61 internal marker reporter; actives raise or lower the signal. The method in brief:
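Background-control endpoint: HepG2 cells with cis-regulated reporter constructs, 24 h exposure, reporter mRNA detected via fluorescent primer extension and capillary electrophoresis; values from bidirectional fitting with DMSO baseline.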

Experiment [11] can be described thus: ATG_EGR_CIS: Attagene CIS-FACTORIAL HepG2 Assay for human Early Growth Response 1 (EGR1) (AID 2282938). Particulars: HepG2 Attagene CIS-FACTORIAL EGR reporter mRNA; actives raise or lower the signal. The method in brief: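 Endpoint derived by bidirectional fitting versus DMSO vehicle. Method: cis-promoter reporter units transfected into HepG2, 24 h dosing, RNA isolation, RT-PCR with 6-FAM primer extension and HpaI digestion, then capillary electrophoresis fluorescence detection.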

The nature of experiment [12]: ATG_M_19_CIS: Attagene CIS-FACTORIAL HepG2 Assay for M19 Transcription Factor (Internal Marker) (AID 2282939). The note with it: HepG2 Attagene CIS-FACTORIAL M19 internal marker reporter; actives raise or lower the signal. The method in brief: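 HepG2 cells transiently transfected with cis-regulated multiple reporter transcription units were dosed for 24 h; reporter mRNA was quantified by RT-PCR, 6-FAM primer-extension labelling, HpaI digestion and capillary electrophoresis, with bidirectional fitting against DMSO baseline.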

Experiment [13] in a line: ATG_Ets_CIS: Attagene CIS-FACTORIAL HepG2 Assay for human Erythroblast Transformation Specific (ETS) (AID 2282941). The note with it: HepG2 ETS cis-reporter transcription, actives raise or lower the signal. In a few lines:
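Bidirectional fit versus DMSO of reporter mRNA signal, detected by RT-PCR and capillary electrophoresis in HepG2 cells transiently transfected with cis-element reporters and dosed 24 h.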

Experiment [14] has as its target Hepatocyte nuclear factor 3-beta (Homo sapiens) (UniProt Q9Y261). In words: ATG_FoxA2_CIS: Attagene CIS-FACTORIAL HepG2 Assay for human Forkhead box A2 (FOXA2) (AID 2282942). The note with it: HepG2 cis-reporter transcription factor activity, 24 h; actives raise or lower the signal. The method in brief: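 Measured: reporter mRNA induction or loss in HepG2 transiently carrying multiple cis-regulated reporter units, 24 h after dosing. Quantified by RT-PCR plus capillary electrophoresis, normalised to DMSO.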

The nature of experiment [15]: ATG_FoxO_CIS: Attagene CIS-FACTORIAL HepG2 Assay for human Forkhead box O (FoxO) (AID 2282943). The note with it: HepG2 Attagene cis-reporter, FoxO element, mRNA; actives raise or lower the signal. The method in brief: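 Transfected HepG2 reporter cells exposed to test chemical for 24 h; reporter RNA measured by reverse transcription, PCR and fluorescent capillary electrophoresis; curves fitted for increases and decreases against DMSO.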

Experiment [16] in a line: ATG_GATA_CIS: Attagene CIS-FACTORIAL HepG2 Assay for human GATA Binding Protein (AID 2282944). The note with it: HepG2 GATA cis-element reporter, Attagene multiplex mRNA; actives raise or lower the signal. In a few lines:
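HepG2 cells transiently transfected with multiplexed cis-element reporter units reflecting endogenous transcription factor activity; reporter mRNA measured after 24 h dosing by RT-PCR, 6-FAM labeling, HpaI digestion and capillary electrophoresis. Bidirectional fitting versus DMSO baseline.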

Experiment [17] in a line: ATG_GLI_CIS: Attagene CIS-FACTORIAL HepG2 Assay for human Zinc Finger Protein GLI1 (AID 2282945). Particulars: HepG2, Attagene cis-factorial reporter mRNA, GLI element; actives raise or lower the signal. The method in brief: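 Transiently transfected HepG2 cells report endogenous transcription factor activity via cis-element-driven reporter units. After 24 h compound exposure, reporter mRNA was measured by RT-PCR with capillary electrophoresis; bidirectional fitting against DMSO baseline.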

Experiment [18] is described as follows: ATG_CMV_CIS: Attagene CIS-FACTORIAL HepG2 Assay for human CMV (Internal Marker) (AID 2282928).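 Also: endpoint acts as a background internal control marker rather than a target.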 The note with it: HepG2 CMV promoter reporter, transcription factor profiling; actives raise or lower the signal. The method in brief: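 Reporter transcripts from transfected HepG2 cells are isolated after 24 h of chemical dosing, reverse-transcribed and amplified. Fragments labeled with 6-FAM are cut with HpaI and quantified by capillary electrophoresis; DMSO defines baseline.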

Chain of Hepatocyte nuclear factor 3-beta (Homo sapiens) (Q9Y261 whole entry, looked up): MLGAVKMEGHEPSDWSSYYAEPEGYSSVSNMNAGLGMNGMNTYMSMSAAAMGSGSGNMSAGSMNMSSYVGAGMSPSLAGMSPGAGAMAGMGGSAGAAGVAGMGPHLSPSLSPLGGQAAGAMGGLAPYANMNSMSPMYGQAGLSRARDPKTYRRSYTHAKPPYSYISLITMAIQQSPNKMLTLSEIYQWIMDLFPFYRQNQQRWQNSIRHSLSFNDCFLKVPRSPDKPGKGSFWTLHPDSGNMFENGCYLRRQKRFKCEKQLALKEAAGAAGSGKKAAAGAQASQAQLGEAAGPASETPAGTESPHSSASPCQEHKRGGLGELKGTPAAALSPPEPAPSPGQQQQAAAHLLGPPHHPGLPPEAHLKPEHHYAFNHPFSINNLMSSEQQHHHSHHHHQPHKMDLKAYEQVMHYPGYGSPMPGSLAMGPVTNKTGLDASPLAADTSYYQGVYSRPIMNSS
Chain of Retinoic acid receptor alpha (Homo sapiens) (P10276 whole entry, looked up): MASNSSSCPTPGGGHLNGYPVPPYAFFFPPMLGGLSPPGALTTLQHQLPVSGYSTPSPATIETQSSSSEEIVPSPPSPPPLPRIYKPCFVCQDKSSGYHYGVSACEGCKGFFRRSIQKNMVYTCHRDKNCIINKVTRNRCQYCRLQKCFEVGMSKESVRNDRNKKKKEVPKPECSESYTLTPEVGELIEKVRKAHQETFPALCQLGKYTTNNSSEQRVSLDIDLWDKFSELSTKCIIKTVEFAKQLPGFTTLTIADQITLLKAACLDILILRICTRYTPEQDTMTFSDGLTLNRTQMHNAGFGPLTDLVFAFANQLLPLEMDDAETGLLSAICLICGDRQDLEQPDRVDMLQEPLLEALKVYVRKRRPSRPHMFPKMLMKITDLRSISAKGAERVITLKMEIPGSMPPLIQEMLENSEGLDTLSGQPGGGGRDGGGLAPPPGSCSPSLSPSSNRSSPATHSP
Chain of Transcription factor E2F1 (Homo sapiens) (Q01094 whole entry, looked up): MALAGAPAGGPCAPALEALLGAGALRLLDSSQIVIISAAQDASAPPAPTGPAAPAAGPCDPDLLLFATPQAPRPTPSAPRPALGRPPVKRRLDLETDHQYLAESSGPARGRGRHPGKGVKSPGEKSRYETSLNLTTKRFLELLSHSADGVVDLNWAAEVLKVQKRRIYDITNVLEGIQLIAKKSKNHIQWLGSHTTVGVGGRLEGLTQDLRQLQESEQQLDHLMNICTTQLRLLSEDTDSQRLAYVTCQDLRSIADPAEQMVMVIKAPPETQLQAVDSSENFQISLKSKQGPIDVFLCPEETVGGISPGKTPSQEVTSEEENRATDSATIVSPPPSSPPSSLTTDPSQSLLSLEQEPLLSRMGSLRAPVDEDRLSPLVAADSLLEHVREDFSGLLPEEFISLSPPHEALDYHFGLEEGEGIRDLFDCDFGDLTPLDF
Chain of Aryl hydrocarbon receptor (Homo sapiens) (P35869 whole entry, looked up): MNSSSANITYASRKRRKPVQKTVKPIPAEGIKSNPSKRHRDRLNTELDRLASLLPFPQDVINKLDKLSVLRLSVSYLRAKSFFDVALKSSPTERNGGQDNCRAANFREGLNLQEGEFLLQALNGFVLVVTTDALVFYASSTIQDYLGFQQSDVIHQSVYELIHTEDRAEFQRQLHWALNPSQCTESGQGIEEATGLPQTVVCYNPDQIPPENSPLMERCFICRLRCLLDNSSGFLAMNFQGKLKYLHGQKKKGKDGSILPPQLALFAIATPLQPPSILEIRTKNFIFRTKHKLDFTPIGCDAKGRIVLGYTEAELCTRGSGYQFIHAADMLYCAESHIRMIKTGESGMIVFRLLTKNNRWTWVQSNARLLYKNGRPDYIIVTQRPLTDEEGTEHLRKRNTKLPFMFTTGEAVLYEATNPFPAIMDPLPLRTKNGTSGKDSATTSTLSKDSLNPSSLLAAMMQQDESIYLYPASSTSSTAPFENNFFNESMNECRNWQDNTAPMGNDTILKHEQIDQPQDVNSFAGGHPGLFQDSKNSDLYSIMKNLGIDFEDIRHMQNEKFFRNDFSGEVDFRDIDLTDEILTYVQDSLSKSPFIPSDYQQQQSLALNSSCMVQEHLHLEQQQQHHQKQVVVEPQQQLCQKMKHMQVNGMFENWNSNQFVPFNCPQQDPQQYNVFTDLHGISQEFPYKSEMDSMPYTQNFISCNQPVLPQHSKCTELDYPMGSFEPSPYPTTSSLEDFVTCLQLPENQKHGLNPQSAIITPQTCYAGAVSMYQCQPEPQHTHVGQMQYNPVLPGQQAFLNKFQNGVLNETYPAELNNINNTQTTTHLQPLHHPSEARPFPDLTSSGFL
Chain of CCAAT/enhancer-binding protein beta (Homo sapiens) (P17676 whole entry, looked up): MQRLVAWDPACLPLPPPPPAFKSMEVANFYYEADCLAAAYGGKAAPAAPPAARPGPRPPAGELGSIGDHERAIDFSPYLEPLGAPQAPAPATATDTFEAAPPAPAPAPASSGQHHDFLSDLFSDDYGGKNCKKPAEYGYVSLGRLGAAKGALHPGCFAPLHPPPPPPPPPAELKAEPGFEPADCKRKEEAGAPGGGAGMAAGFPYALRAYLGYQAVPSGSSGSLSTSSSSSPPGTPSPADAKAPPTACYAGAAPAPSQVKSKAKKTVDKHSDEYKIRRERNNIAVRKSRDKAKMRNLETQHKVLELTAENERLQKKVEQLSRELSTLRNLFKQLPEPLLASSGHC

For the compound `CCCSc1ccc2nc(NC(=O)OC)[nH]c2c1`, the outcome in experiment [1], in experiment [2], in experiment [3], in experiment [4], in experiment [5] and in experiment [6] was inactive. Moreover, the result in [7], in [8], in experiment [9], in experiment [10], in experiment [11] and in [12] was inactive. In addition, the outcome in [13], in [14], in experiment [15], in [16] and in experiment [17] was inactive.
Turning to `CC1CC(O)CC(C)(C)C1` (centres undefined), the outcome in experiment [1], in experiment [18], in experiment [2], in experiment [3], in [4] and in experiment [5] was inactive. Besides, the compound was classed as inactive in experiment [6], in experiment [7], in experiment [8], in experiment [9], in experiment [10] and in experiment [11]. Also, the call in [12], in experiment [13], in experiment [14], in experiment [15], in experiment [16] and in experiment [17] was inactive.
For the compound `OC[C@H]1O[C@@H]2O[C@H]3[C@H](O)[C@@H](O)[C@@H](O[C@H]4[C@H](O)[C@@H](O)[C@@H](O[C@H]5[C@H](O)[C@@H](O)[C@@H](O[C@H]6[C@H](O)[C@@H](O)[C@@H](O[C@H]7[C@H](O)[C@@H](O)[C@@H](O[C@H]8[C@H](O)[C@@H](O)[C@@H](O[C@H]9[C@H](O)[C@@H](O)[C@@H](O[C@H]1[C@H](O)[C@H]2O)O[C@@H]9CO)O[C@@H]8CO)O[C@@H]7CO)O[C@@H]6CO)O[C@@H]5CO)O[C@@H]4CO)O[C@@H]3CO`, the outcome in experiment [1], in [18], in experiment [2], in experiment [3], in experiment [4] and in experiment [5] was inactive. For the same compound, the compound was called inactive in [7], in [9], in [10], in experiment [12], in experiment [13] and in [14]. Besides, the result in experiment [15], in experiment [16] and in [17] was inactive.
As for `CCCC(=O)OC(C)(C)Cc1ccccc1`, the outcome in [1], in experiment [18], in experiment [2], in experiment [4], in experiment [5] and in experiment [6] was inactive. In addition, the compound was called inactive in [7], in [8], in experiment [9], in [10], in experiment [11] and in experiment [12]. In addition, the compound was classed as inactive in experiment [13], in experiment [14], in experiment [15], in experiment [16] and in experiment [17]. The AC50 in experiment [3] is 72.8 µM (active).
With `COC(=O)c1ccc([N+](=O)[O-])cc1`, the result in experiment [1], in experiment [2], in experiment [3], in [5], in experiment [6] and in [7] was inactive. For the same compound, the call in experiment [8], in [9], in experiment [10], in [11], in [12] and in experiment [13] was inactive. Besides, the compound was classed as inactive in experiment [14], in experiment [15], in experiment [16] and in [17].
Turning to `CCCOC(=O)c1c(Cl)c(Cl)c(Cl)c(Cl)c1C(=O)OCCC`, the result in [1], in [3], in experiment [5], in experiment [6], in experiment [7] and in experiment [9] was inactive. Further, the compound was classed as inactive in experiment [10], in [11], in experiment [12], in experiment [13], in [14] and in [15]. Moreover, the result in [16] was inactive. Also, the AC50 in experiment [18] is 73.6 µM (active); in experiment [2], 27 µM (active); in [4], 178 µM (active); in experiment [8] it was 59.9 µM (active); in experiment [17] it was 74.8 µM (active).
As for `CCOC(=O)C(C#N)=C(c1ccccc1)c1ccccc1`, the result in experiment [1], in experiment [3], in experiment [5], in [7], in experiment [8] and in experiment [9] was inactive. Moreover, the compound was classed as inactive in experiment [10], in experiment [12], in [13], in experiment [14], in experiment [15] and in experiment [16]. The result in experiment [17] was inactive. The AC50 in experiment [2] is 29.6 µM (active); in [4], 178 µM (active); in experiment [6] it was 125 µM (active); in [11], 20 µM (active).

The term AC50 denotes the concentration giving half of the maximal activity seen.
